From PubChem BioAssay
Compounds with a hit are over-represented: about 12% of the library has one in this group of screens.
JMJD2A Tudor: blocks the human JMJD2A Tudor domain. O75164. AlphaScreen JMJD2A-Tudor / H3K4me3 peptide binding. Potency, µM (series often up to 114 µM), most hits filed as inhibitors. hit rate 4.4% among 390,000; also: nearly all actives have a fitted effect of over 50% in size
BAZ2B inh: BAZ2B (human) inhibition; AlphaScreen BAZ2B-H3K14Ac peptide displacement; Potency, µM (doses to about 114 µM), actives largely listed as inhibitors; hit rate 4.4% among 360,000; AID 504333; also: nearly all actives have a fitted effect of over 60% in size
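Inhibition is scored as reduced AlphaScreen emission. The BAZ2B/b-H3(5-23)K14Ac complex (50 nM each) in PBS pH 7.4, 0.01% Tween-20 meets compound (up to 110 uM) for 30 min at RT before bead addition.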
G9a block: G9a (human) methyltransferase inhibition | Q96KQ7 | G9a H3K9 monomethylation, AlphaScreen, 2 h | Potency, µM (series often up to 102 µM), most hits filed as inhibitors | hit rate 8.8% among 350,000; also: nearly all actives have a fitted effect of over 75% in size
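Signal arises when biotinylated H3K9 peptide, once monomethylated, bridges streptavidin donor and antibody-captured acceptor beads. Enzyme at 20 nM was preincubated 15 min with test compounds; peptide 500 nM and SAM 20 uM then reacted for 2 h.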
HP1b binding inh: blocks HP1-beta chromodomain binding to methylated histone tails; P83916; AlphaScreen HP1-beta / biotin-H3K9me3 peptide binding; Potency, µM (titrated, usually from 114 µM), actives largely listed as inhibitors; hit rate 0.56% among 390,000; also: nearly all actives have a fitted effect of over 70% in size
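HP1-beta protein (50 nM final) preincubated 30 min at room temperature with biotinylated H3(1-18)K9me3 peptide (50 nM) in PBS pH 7.4, 0.01% Tween-20, then compound added for 30 min. AlphaScreen streptavidin donor/nickel chelate acceptor beads (10 ug/mL final), 30 min dark, luminescence read.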
PLK1 PBD block: PLK1 (human) polo-box domain binding inhibition. Plk1 PBD binding of FITC phosphopeptide, fluorescence polarization. AID 720504. Potency, µM, most hits filed as inhibitors. P53350. hit rate 2.8% among 360,000; also: series mostly up to about 57 µM; nearly all actives have a fitted effect of over 65% in size
Target sequence (P53350 whole entry, looked up, the tested form may be a part): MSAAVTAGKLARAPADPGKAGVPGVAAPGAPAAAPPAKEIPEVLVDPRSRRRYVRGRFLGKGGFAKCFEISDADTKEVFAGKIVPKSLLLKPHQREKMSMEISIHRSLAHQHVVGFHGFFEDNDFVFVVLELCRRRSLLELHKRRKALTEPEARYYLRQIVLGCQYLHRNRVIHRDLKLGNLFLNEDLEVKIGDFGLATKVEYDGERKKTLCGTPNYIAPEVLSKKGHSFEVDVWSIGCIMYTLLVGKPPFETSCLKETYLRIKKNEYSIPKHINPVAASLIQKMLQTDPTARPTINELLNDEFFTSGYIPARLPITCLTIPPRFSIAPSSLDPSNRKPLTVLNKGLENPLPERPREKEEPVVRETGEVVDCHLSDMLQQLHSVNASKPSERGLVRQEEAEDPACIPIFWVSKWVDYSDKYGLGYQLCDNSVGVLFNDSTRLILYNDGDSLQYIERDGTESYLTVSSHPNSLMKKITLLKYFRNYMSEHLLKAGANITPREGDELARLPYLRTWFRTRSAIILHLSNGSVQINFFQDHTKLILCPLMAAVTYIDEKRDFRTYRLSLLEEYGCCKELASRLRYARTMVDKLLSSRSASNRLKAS
PI5P4Ka inh: inhibitors of human PI5P4K alpha. P48426. PI5P4Kalpha enzyme, ADP-Glo luminescence, 60 min; stronger effect = lower value. max response, %. hit rate 1.2% among 330,000. AID 652105; active = max response of -50% or lower; inconclusive = between -30% and -50%; inactive = -30% or higher; also: value at the top dose of about 77 µM
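Compounds were pin-transferred onto PI5P4Kalpha and substrate in HEPES pH 7.4 buffer with EGTA, CHAPS and 5% DMSO. ATP (5 microM final) started the reaction, which ran 60 minutes at room temperature before ADP-Glo detection.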
Each line names hits and unclear results; the compound was inactive in the other large screens; ! = not confirmed by another sample. Unless noted, calls follow the shape of the dose curve; as a rule, active = well fitted curve in the direction sought with a large enough effect; inconclusive = small, poorly fitted or top-dose-only effect, or another doubt; inactive = no such curve, though single readings can be large; an effect the other way counts as inactive or inconclusive.

O=c1[nH]c2ccc(N=Cc3c(O)ccc4cc(Br)ccc34)cc2[nH]1	JMJD2A Tudor 44.7µM, BAZ2B inh inconclusive, G9a block 1.58µM, PLK1 PBD block inconclusive
Cc1nc(N)sc1-c1csc(Nc2cccc(O)c2)n1	JMJD2A Tudor inconclusive, BAZ2B inh 56µM, G9a block 45µM, HP1b binding inh inconclusive, PLK1 PBD block inconclusive, PI5P4Ka inh inconclusive
C#CCOCCOCCOCCNc1nc(N2CCN(C(=O)[C@H](CCCN=C(N)N)n3cc(C(N)[C@@H](C)CC)nn3)CC2)nc(N2CCN(C(=O)[C@H](CCC(=O)O)n3cc([C@@H](N)[C@H](C)CC)nn3)CC2)n1 (some centres not stated)	JMJD2A Tudor inconclusive (no result: BAZ2B inh, G9a block)
Cc1cccn2c(Nc3ccccc3)c(-c3cccs3)nc12	JMJD2A Tudor inconclusive (no result: PLK1 PBD block, PI5P4Ka inh)
NC(Cc1ccccc1)c1csc(NC(=O)c2cccc(OC(F)(F)F)c2)n1 (configuration not stated)	none (no result: JMJD2A Tudor, BAZ2B inh, G9a block, HP1b binding inh)
CCN(C[C@H]1N[C@@](CC)(C(=O)OC)[C@H]2C(=O)N(C)C(=O)[C@@H]12)S(=O)(=O)c1ccc(OC(F)(F)F)cc1	none (no result: BAZ2B inh, G9a block)
Cc1ccc(Nc2cc(C)nc(NCc3ccccc3)n2)cc1	none
CCN(CC)CCNC(C(=O)Nc1cccc(C(C)=O)c1)c1ccccc1 (configuration not stated)	JMJD2A Tudor 1.1µM, BAZ2B inh 56µM, G9a block inconclusive, HP1b binding inh inconclusive
CCN1CCCc2cc(CN(CCN3CCOCC3)C(=S)Nc3ccc(C)cc3)ccc21	JMJD2A Tudor inconclusive, BAZ2B inh 12.6µM, G9a block 12.6µM, HP1b binding inh inconclusive
Cc1nnc(N/N=C/c2c[nH]c3ccccc23)[nH]c1=O	BAZ2B inh inconclusive (no result: G9a block)
O=S(=O)(c1ccc(NC(=S)NC2CCCC2)cc1)N1CCCC1	PLK1 PBD block 15µM, PI5P4Ka inh inconclusive (no result: G9a block)
COc1ccc2[nH]c(C(=O)O)c(NS(=O)(=O)c3ccc(C)c(C)c3)c2c1	G9a block 44.7µM
COc1cc(CN2C[C@@H](CO)O[C@@H](n3cnc4c(NC(C)C)ncnc43)C2)cc(OC)c1OC	none (no result: JMJD2A Tudor, BAZ2B inh, G9a block, HP1b binding inh)
CC(=O)Nc1ccc(Nc2nc(Nc3ccc(Cl)cc3)nc(N3CCOCC3)n2)cc1	none (no result: BAZ2B inh, G9a block, PLK1 PBD block, PI5P4Ka inh)
C=CCn1c(Cc2cccc3ccccc23)n[nH]c1=S	JMJD2A Tudor 50.1µM, G9a block 2.24µM
CCOC(=O)c1c(NC(=O)c2cc(-c3cccc(O)c3)on2)sc(C(C)=O)c1C	BAZ2B inh inconclusive, G9a block inconclusive
CCOc1cccc(CC(=O)N2CCc3c([nH]c4ccccc34)C2c2ccccc2)c1OCC (configuration not stated)	JMJD2A Tudor inconclusive, BAZ2B inh inconclusive (no result: PLK1 PBD block, PI5P4Ka inh)
Cc1ccc(/C=N/NC(=O)c2cccc(S(=O)(=O)Nc3ccccc3Cl)c2)s1	JMJD2A Tudor inconclusive, G9a block 50µM
Cc1ccc(C(NC(=O)N2CC(C)OC(C)C2)C(Cl)Cl)cc1F (configuration not stated)	G9a block 79.4µM
Cc1ccccc1OCC(=O)N/N=C1\SCC(=O)N1Cc1ccccc1	HP1b binding inh inconclusive, PLK1 PBD block 26.7µM
CCCOc1ccc(C(=O)CCN2CCCCC2)cc1	G9a block 18µM, PLK1 PBD block 13µM
CCc1ccc(Nc2n[n+](C)c(-c3ccc(C(=O)O)cc3)s2)cc1	none (no result: JMJD2A Tudor, HP1b binding inh, PLK1 PBD block, PI5P4Ka inh)
Cc1cc(=O)oc2cc(OCC(=O)N3c4ccccc4CC3C)ccc12 (configuration not stated)	none
O=[N+]([O-])c1ccc(CN2CCN(c3ccc([N+](=O)[O-])cc3)CC2)cc1	JMJD2A Tudor 3.16µM, BAZ2B inh 25.1µM, G9a block 12.6µM, HP1b binding inh 50.1µM
Cc1nn(-c2ccccc2)c2c1C(c1ccco1)C(C#N)=C(N)O2 (configuration not stated)	JMJD2A Tudor 63µM, BAZ2B inh 40µM, G9a block 40µM, PLK1 PBD block 27µM
CCc1ccc(S(=O)(=O)/N=C2\C=C(Nc3ccc(O)cc3)C(=O)c3ccccc32)cc1	JMJD2A Tudor 7.08µM, BAZ2B inh 8.91µM, G9a block 7.08µM, HP1b binding inh 10µM, PLK1 PBD block inconclusive, PI5P4Ka inh inconclusive
Cc1cc2c(s1)c1cnn(Cc3ccccc3Br)c(=O)c1n2C	none (no result: BAZ2B inh, G9a block, HP1b binding inh, PLK1 PBD block, PI5P4Ka inh)
COc1ccccc1/C=C/c1nc(C#N)c(N2CCCCC2)o1	BAZ2B inh inconclusive, G9a block inconclusive (no result: PLK1 PBD block, PI5P4Ka inh)
